Data from ChEMBL document CHEMBL3988442, “University of Dundee, Small-Polar-MMV Screening Library” (2021).
For some of these results: Potency and affinity values are given separately.

Key:
Design in all cases: scale not given: direction of the effect not stated beside the values
[1] = target: Protein translocase subunit SecA (Escherichia coli (strain K12)) (UniProt P10408); test: Assay to Identify E. coli SecA ATPase Inhibitors; type: functional; settings: 30 µM
[2] = target: T1, Ubiquitin-activating enzyme e1, putative (Leishmania donovani (strain BPK282A1)) (UniProt E9BSI1); test: Leishmania donovani Ubiquitin Activating Enzyme (LdE1); type: functional; settings: 30 µM
T1 sequence (whole entry): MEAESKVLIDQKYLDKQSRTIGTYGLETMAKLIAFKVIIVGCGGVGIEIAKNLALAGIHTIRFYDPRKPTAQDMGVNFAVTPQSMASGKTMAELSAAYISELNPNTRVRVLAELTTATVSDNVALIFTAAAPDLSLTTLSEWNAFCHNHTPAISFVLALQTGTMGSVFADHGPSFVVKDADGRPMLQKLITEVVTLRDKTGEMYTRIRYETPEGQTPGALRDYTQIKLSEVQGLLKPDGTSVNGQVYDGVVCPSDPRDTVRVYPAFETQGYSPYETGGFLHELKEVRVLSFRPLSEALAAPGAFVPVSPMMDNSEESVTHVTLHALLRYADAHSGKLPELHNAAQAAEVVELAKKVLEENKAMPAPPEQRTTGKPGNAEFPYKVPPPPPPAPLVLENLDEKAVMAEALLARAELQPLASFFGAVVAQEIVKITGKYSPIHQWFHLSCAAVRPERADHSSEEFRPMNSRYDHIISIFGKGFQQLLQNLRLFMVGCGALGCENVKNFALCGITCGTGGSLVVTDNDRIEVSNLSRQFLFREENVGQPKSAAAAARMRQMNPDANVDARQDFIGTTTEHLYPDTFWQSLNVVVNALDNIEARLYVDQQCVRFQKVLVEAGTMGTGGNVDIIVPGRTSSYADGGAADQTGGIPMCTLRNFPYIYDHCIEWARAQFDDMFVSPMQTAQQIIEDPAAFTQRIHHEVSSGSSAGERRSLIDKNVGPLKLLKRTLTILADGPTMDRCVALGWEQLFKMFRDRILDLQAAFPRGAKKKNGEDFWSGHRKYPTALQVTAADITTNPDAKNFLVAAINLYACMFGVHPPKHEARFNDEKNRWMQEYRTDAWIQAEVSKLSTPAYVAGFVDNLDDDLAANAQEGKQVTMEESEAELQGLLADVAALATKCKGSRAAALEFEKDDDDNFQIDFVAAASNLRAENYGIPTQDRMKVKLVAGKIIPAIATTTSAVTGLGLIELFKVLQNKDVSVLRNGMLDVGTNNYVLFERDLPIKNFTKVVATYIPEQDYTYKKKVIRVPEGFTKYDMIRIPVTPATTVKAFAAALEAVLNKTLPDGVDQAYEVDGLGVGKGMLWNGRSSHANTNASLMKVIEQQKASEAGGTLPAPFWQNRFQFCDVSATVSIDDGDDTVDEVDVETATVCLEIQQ

[3] = target: AMP-activated protein kinase, AMPK (Homo sapiens) (UniProt P54646+O43741+P54619+Q9UGJ0+Q9Y478+Q13131+Q9UGI9); test: AMP-dependent Kinase enzyme assay. An in vitro enzyme assay that detects ADP turnover that is directly proportional to AMPK activity. This uses naive AMPK that is activated during the assay with MK-8722; type: functional; settings: 30 µM
[4] = target: Sialic acid-binding Ig-like lectin 9 (Homo sapiens) (UniProt Q9Y336); test: Hs-Siglec9 ALPHAscreen SOP 20170721; settings: 10 µM
[5] = test system: Trypanosoma cruzi; test: Trypanosoma cruzi phosphomannomutase and mannose-1-phosphate guanylyltransferase assay; type: functional; settings: 10 µM
[6] = target: T2, Arginase-2, mitochondrial (Homo sapiens) (UniProt P78540); test: in vitro enzyme assay to detect the production of urea directly proportional to the activity of Arginase II; type: functional; settings: 33.3 µM; note: in the data most compounds retested in dose-response had high values
T2 sequence (whole entry): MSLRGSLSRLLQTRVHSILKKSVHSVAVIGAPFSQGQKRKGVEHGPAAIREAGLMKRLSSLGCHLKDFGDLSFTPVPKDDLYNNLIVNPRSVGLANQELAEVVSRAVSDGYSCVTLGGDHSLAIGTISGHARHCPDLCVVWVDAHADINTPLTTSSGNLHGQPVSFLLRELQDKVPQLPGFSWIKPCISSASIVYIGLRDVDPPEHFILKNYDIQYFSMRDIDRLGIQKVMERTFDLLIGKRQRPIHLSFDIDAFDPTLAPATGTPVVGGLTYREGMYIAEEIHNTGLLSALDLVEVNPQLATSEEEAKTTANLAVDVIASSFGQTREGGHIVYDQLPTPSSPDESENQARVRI

[7] = target: T3, Proteasome subunit beta (Trypanosoma cruzi) (UniProt O96673); test: Trypanosoma cruzi proteasome chymotrypsin-like activity (TcProtChymo) assay.; note: in the data most compounds retested in dose-response had high values; type: functional; settings: 9.37 µM
T3 sequence (whole entry): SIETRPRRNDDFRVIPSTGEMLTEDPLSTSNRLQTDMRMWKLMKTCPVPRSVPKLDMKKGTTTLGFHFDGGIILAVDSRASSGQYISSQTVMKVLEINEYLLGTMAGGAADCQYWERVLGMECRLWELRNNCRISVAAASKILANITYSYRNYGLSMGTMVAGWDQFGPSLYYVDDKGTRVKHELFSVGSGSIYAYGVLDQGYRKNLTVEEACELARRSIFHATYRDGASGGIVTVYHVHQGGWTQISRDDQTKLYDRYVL

[8] = organism: Homo sapiens; test: To identify inhibition of the IFN signalling (Jak-Stat) pathway via expression of an eGFP reporter gene under the control of an IFN-stimulated response element (ISRE) containing MxA promoter.; type: functional; settings: 30 µM
[9] = target: T4, Tyrosyl-tRNA synthetase, putative (Trypanosoma cruzi (strain CL Brener)) (UniProt Q4DSP6); test: Trypanosoma cruzi tyrosyl tRNA synthetase (TcYRS) _High Tyrosine SOP; type: functional; settings: 30 µM; note: in the data most compounds retested in dose-response had high values
T4 sequence (whole entry): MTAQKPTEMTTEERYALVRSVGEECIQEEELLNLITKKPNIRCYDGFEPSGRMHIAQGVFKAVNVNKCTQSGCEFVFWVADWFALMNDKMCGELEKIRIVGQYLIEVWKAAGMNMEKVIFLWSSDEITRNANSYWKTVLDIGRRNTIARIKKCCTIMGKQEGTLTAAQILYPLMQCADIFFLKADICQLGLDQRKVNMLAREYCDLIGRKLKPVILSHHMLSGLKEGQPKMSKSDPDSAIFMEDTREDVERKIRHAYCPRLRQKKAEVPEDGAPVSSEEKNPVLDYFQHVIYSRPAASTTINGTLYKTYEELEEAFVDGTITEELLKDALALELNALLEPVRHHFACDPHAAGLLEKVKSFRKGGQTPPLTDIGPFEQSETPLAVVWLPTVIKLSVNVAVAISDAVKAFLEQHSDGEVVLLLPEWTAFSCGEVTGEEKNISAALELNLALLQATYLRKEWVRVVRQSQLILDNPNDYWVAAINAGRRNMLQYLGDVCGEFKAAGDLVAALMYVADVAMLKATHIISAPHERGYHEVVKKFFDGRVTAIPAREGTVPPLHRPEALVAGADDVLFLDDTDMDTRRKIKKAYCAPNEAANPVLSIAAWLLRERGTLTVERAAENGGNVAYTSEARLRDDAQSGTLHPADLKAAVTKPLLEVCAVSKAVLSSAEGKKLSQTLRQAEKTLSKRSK

[10] = target: T4, Tyrosyl-tRNA synthetase, putative (Trypanosoma cruzi (strain CL Brener)); test: Trypanosoma cruzi tyrosyl tRNA synthetase (TcYRS) SOP; type: functional; settings: 30 µM
[11] = target: Chromo domain-containing protein 1 (Saccharomyces cerevisiae (strain ATCC 204508 / S288c) (Baker's yeast)) (UniProt P32657); test: ScCHD-1 Enzyme Inhibition Assay; type: functional; settings: 30 µM; note: in the data most compounds retested in dose-response had high values
Sequence of Chromo domain-containing protein 1 (Saccharomyces cerevisiae (strain ATCC 204508 / S288c) (Baker's yeast)) (P32657 whole entry, the tested form may be a part): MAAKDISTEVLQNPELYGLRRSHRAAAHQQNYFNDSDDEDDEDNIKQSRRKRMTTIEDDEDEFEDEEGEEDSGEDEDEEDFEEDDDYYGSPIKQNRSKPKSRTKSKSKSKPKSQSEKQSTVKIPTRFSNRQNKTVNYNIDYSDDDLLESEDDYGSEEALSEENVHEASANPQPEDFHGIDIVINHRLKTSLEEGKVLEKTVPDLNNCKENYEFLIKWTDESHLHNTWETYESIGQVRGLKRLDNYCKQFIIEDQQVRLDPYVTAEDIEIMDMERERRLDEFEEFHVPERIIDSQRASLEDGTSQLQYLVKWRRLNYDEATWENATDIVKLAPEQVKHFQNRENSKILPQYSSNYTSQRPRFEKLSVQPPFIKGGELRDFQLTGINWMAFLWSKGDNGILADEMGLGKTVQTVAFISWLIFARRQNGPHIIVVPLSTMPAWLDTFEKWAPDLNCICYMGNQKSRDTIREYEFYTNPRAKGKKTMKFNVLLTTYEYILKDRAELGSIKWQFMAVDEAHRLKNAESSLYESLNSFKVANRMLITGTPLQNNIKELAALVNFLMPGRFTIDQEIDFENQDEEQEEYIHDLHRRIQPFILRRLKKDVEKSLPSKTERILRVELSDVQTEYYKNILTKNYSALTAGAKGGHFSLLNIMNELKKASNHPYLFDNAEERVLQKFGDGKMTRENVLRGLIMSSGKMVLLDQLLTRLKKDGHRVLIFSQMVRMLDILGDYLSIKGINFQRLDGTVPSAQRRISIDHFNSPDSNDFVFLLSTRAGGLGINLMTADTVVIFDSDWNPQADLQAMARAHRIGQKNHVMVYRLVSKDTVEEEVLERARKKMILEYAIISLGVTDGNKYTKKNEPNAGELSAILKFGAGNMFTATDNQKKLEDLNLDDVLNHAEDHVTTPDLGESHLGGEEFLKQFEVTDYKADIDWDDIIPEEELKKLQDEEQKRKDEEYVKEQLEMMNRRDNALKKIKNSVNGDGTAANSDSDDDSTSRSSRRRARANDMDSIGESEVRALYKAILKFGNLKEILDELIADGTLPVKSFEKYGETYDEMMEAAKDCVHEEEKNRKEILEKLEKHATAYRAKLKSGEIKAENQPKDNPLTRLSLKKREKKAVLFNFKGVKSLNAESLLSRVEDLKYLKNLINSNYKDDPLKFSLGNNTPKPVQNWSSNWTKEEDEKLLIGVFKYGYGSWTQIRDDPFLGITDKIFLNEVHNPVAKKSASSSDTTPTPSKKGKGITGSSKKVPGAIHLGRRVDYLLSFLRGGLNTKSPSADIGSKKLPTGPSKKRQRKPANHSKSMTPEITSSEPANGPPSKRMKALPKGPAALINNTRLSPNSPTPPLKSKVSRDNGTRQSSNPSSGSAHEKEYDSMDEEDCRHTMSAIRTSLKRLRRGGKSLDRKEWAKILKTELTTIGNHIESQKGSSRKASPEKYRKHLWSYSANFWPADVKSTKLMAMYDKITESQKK

Sequence of Sialic acid-binding Ig-like lectin 9 (Homo sapiens) (Q9Y336 whole entry): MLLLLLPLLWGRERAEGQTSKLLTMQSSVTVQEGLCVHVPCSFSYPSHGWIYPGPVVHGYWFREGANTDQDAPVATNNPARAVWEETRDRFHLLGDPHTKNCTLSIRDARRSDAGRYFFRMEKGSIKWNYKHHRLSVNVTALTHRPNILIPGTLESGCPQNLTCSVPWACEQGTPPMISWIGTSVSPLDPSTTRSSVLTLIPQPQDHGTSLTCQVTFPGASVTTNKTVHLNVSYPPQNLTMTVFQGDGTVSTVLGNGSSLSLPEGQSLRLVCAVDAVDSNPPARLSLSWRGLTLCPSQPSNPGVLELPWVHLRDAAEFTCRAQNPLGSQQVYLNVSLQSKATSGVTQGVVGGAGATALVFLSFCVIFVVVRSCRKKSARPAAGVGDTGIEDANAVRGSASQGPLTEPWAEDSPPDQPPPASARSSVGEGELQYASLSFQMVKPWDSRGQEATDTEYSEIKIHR
Sequence of Protein translocase subunit SecA (Escherichia coli (strain K12)) (P10408 whole entry): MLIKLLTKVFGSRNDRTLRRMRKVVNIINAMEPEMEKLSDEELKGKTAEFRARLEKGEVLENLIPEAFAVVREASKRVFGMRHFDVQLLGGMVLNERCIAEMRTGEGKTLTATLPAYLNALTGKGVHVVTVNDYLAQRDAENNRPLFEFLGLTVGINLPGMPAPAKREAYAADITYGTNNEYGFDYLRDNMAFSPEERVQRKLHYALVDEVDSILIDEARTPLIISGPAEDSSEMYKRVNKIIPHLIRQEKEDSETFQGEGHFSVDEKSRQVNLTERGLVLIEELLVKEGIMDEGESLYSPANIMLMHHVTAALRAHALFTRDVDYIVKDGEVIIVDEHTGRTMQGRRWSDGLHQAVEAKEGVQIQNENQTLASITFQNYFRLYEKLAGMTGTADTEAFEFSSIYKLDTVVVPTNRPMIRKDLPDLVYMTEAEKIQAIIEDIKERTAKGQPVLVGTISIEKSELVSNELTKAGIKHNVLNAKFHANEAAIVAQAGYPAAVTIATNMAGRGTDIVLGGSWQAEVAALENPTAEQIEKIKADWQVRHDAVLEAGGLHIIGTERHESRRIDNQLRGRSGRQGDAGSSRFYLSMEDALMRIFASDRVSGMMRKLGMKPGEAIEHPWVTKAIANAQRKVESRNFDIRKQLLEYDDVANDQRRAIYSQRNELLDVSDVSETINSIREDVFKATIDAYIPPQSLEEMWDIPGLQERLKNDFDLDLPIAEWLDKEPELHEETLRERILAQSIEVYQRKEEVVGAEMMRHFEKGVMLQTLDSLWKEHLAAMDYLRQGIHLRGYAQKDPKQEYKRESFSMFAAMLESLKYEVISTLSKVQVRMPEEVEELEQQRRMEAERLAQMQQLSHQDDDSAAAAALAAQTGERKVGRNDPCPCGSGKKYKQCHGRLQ

CC(C(=O)NCc1ccnc(N2CCN(C)CC2)c1)n1cccn1 (stereo unspecified)
Percent Effect [1]: -0.897%
Percent Effect [2]: 0%
Percent Effect [3]: -0.213%
Percent Effect [4]: 6.59%
Percent Effect [5]: 7.14%
Percent Effect [6]: 3.06%
Percent Effect [7]: -4.18%
Percent Effect [8]: 1.68%
Percent Effect [9]: 0.49%
Percent Effect [10]: 7.32%
Percent Effect [11]: -5.23%

CCc1ncncc1C(=O)N1CCOC(c2nc(C)n[nH]2)C1 (stereo unspecified)
Percent Effect [1]: -9.48%
Percent Effect [2]: -1.27%
Percent Effect [3]: 7.38%
Percent Effect [4]: 5.45%
Percent Effect [5]: -2.56%
Percent Effect [6]: 2.8%
Percent Effect [7]: 5.32%
Percent Effect [8]: 1.37%
Percent Effect [9]: 1.04%
Percent Effect [10]: 10.1%
Percent Effect [11]: 1.96%

Cc1cnn(CC2CCCN2CCCc2nc3ccccc3o2)c1 (stereo unspecified)
Percent Effect [1]: -6.63%
Percent Effect [2]: 13.5%
Percent Effect [3]: -13.1%
Percent Effect [4]: 10.9%
Percent Effect [5]: 4.18%
Percent Effect [6]: -4.99%
Percent Effect [7]: 6.82%
Percent Effect [8]: 4.32%
Percent Effect [9]: 6.93%
Percent Effect [10]: 18.3%
Percent Effect [11]: -7.36%

CSCc1cccc(C(=O)N2CCN(CC(C)O)CC2)c1 (stereo unspecified)
Percent Effect [1]: -1.86%
Percent Effect [2]: -2.6%
Percent Effect [3]: -1.05%
Percent Effect [4]: 3.73%
Percent Effect [5]: -7.68%
Percent Effect [6]: 2.13%
Percent Effect [7]: 11.8%
Percent Effect [8]: 17.2%
Percent Effect [9]: 1.94%
Percent Effect [10]: -2.44%
Percent Effect [11]: -1.72%

Cc1ccc(-c2nc(CN3CCOC(c4ccccc4)C3)cs2)o1 (stereo unspecified)
Percent Effect [1]: 0.984%
Percent Effect [2]: -24.3%
Percent Effect [3]: -0.197%
Percent Effect [4]: 6.73%
Percent Effect [5]: 2.7%
Percent Effect [6]: 3.81%
Percent Effect [7]: 12.6%
Percent Effect [8]: -17.4%
Percent Effect [9]: 3.7%
Percent Effect [10]: 0%
Percent Effect [11]: 17.1%

Cc1cccc(CCC(=O)N2CCCC(c3cc(C(N)=O)[nH]n3)C2)c1 (stereo unspecified)
Percent Effect [1]: -1.48%
Percent Effect [2]: -18.9%
Percent Effect [3]: 4.97%
Percent Effect [4]: 8.55%
Percent Effect [5]: 6.13%
Percent Effect [6]: -10%
Percent Effect [7]: 0.36%
Percent Effect [8]: 9.14%
Percent Effect [9]: 0.493%
Percent Effect [10]: 11.1%
Percent Effect [11]: -8.73%

CCn1ncnc1C(C)NC(=O)C1CCN(C(C)C)CC1 (stereo unspecified)
Percent Effect [1]: -3.72%
Percent Effect [2]: 5.41%
Percent Effect [3]: -4.36%
Percent Effect [4]: 22.1%
Percent Effect [5]: 0.0978%
Percent Effect [6]: 2.73%
Percent Effect [7]: 15%
Percent Effect [8]: -2.01%
Percent Effect [9]: 9.68%
Percent Effect [10]: 21%
Percent Effect [11]: -5.24%

Cc1cc(-c2cnn(CCNC(=O)c3cccnc3)c2C2CC2)on1
Percent Effect [1]: -4.86%
Percent Effect [2]: 4.05%
Percent Effect [3]: 7.97%
Percent Effect [4]: 2.6%
Percent Effect [5]: -0.395%
Percent Effect [6]: -3.48%
Percent Effect [7]: -1.09%
Percent Effect [8]: 7.9%
Percent Effect [9]: 5.38%
Percent Effect [10]: 9.09%
Percent Effect [11]: 1.21%

O=C(NCCOc1ccc(F)c(F)c1)NCc1cccc(CO)c1
Percent Effect [1]: -2.53%
Percent Effect [2]: 2.7%
Percent Effect [3]: 1.53%
Percent Effect [4]: 4.96%
Percent Effect [5]: 1.16%
Percent Effect [6]: -2.38%
Percent Effect [7]: 15.2%
Percent Effect [8]: 19.7%
Percent Effect [9]: -0.529%
Percent Effect [10]: 7.32%
Percent Effect [11]: -4.04%

COc1cccc(CN(C)C(=O)CN2CCN(CCO)CC2)c1
Percent Effect [1]: -2.96%
Percent Effect [2]: 8%
Percent Effect [3]: -6.71%
Percent Effect [4]: 1.75%
Percent Effect [5]: 0.292%
Percent Effect [6]: 3.12%
Percent Effect [7]: 24.6%
Percent Effect [8]: 14.1%
Percent Effect [9]: 9.29%
Percent Effect [10]: 16.1%
Percent Effect [11]: -7.41%

c1ccc(-c2nnn3c2COC(CNCC2CCOCC2)C3)cc1 (stereo unspecified)
Percent Effect [1]: -4.05%
Percent Effect [2]: 8%
Percent Effect [3]: 10.9%
Percent Effect [4]: 4.62%
Percent Effect [5]: -0.984%
Percent Effect [6]: -1.63%
Percent Effect [7]: 0.0881%
Percent Effect [8]: 12.3%
Percent Effect [9]: 7.45%
Percent Effect [10]: 19.2%
Percent Effect [11]: -2.25%
